# LMNA splice mod: LMNA splicing modulation. HeLa LMNA splicing GFP/RFP minigene ratio, 48 h. Potency, µM (doses to about 46.1 µM), for inactives: at the highest dose ratio change, negative = inhibition, most hits filed as inhibitors. 200,000 compounds, 0.01% hits; active = well fitted inhibition curve with a large enough effect in the signal ratio, with a control signal flat, not every such curve was filed as active; inconclusive = small, poorly fitted or top-dose-only effect, or effect the other way, or a change in a side signal; the % refers to the signal ratio; also: potency is read from the fitted curve at half-maximal effect
#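 S3 HeLa stable clones carrying a lamin A-EGFP splicing minigene plus DsRed2 were seeded at 600 cells/well in Opti-MEM with 2% FBS, pin-dosed and incubated 48 h at 37°C. Acumen cytometry (488 nm) gave the GFP/RFP total-intensity ratio.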
# PNC assembly inh: perinucleolar compartment assembly inhibition; 140,000 compounds, 3.1% hits; PC3M PTB-GFP, PNC prevalence imaging, 16 h; hits give low values; AID 2417; activity change (PNC), negative = inhibition, % at 10 µM;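 active = readout at or below -70, meaning at least 70% loss of cells showing the perinucleolar compartment, a nuclear body marking cancer cells; inconclusive = readout between -30 and a set limit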;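 also: plate controls were DMSO wells for no effect and camptothecin positive control wells for full effect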
#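 Compounds are pinned in duplicate onto adhered PC3M cells stably expressing GFP-tagged PTB and incubated 16 h at 37 C. Cells are then fixed, nuclei stained with Hoechst, and PNC-positive cells counted.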
# ALDH1A1 block: inhibitors of human aldehyde dehydrogenase 1A1; Potency, µM (titrated, usually from 75.3 µM), for inactives: top-dose activity, negative = inhibition, most hits filed as inhibitors; Purified ALDH1A1, NADH fluorescence, propionaldehyde substrate; P00352; 220,000 compounds, 7.3% hits;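 also: potency is read from the fitted curve at half-maximal effect; plate controls were no enzyme wells and a reference inhibitor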
# Target sequence (P00352 whole entry, looked up): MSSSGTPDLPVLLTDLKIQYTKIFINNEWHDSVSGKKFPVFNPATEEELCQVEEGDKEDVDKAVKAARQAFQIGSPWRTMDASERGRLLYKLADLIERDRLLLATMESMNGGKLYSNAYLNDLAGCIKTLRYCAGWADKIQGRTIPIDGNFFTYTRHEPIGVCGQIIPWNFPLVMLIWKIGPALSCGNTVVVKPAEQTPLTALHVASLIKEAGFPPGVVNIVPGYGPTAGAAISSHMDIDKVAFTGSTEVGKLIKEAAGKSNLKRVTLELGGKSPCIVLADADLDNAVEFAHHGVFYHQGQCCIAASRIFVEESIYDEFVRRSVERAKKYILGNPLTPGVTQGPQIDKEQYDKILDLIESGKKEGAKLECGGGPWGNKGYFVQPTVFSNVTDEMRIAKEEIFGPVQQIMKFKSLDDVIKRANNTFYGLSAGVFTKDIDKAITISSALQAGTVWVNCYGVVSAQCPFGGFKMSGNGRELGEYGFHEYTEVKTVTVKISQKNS
# Luc counter: Kinase-Glo luciferase inhibition (counter-screen); Kinase-Glo luciferase, ATP luminescence, 8 min; Potency, µM (top dose mostly 38.3 µM), for the others: at the top dose activity change, negative = inhibition, usual class: inhibitors; 200,000 compounds, 0.28% hits; active = well fitted inhibition curve with a large enough effect; inconclusive = small, poorly fitted or top-dose-only effect; also: potency is read from the fitted curve at half-maximal effect; nearly all actives have a fitted effect of over 60% in size
#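 Substrate mix (final 50 mM imidazole pH 7.2, 50 mM KCl, 7 mM MgCl2, 10 uM ATP, 0.01% Tween 20, 0.05% BSA) plus pin-tool compound, then Kinase-Glo detection mix; 8 min ambient, luminescence read.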
# HPGD block: inhibitors of human 15-hydroxyprostaglandin dehydrogenase (HPGD). 150,000 compounds, 4.3% hits. Potency, µM, for inactives: top-dose activity change, negative = inhibition, usual class: inhibitors. purified HPGD, NADH fluorescence kinetic, PGE2 substrate. P15428; also: potency is read from the fitted curve at half-maximal effect
# Target sequence (P15428 whole entry, looked up): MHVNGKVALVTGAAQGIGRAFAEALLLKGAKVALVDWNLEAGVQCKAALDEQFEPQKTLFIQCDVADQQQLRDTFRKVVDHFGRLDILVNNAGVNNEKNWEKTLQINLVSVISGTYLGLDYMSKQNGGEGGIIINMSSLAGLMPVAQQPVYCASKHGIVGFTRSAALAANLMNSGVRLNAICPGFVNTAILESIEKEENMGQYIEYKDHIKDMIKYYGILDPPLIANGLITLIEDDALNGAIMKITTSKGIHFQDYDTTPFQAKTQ
#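 NADH formation kinetics: reaction with 30 uM PGE2 and 1 mM NAD+ (final), 20 nM enzyme, Tris-HCl pH 8 with Tween 20, after 15 min compound preincubation at room temperature. Fluorescence change, last versus first of five reads.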
# IMPase cell inh: membrane-permeable compound that blocks inositol monophosphatase | CHO-M1 cells, IP1 accumulation, HTRF TR-FRET ratio | inhibition (IP1 accumulation), % at 46.1 µM | 120,000 tested, under 10 active | AID 901; active = well fitted curve in the direction sought with a large enough effect in the signal ratio, not every such curve was filed as active; inconclusive = small, poorly fitted or top-dose-only effect, or a change in a side signal; inactive = no such curve, though single readings can be large or run the other way; the % refers to the signal ratio;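 also: cells stimulated with carbachol in lithium chloride buffer; plate controls were DMSO basal wells for no effect and reference inhibitor wells for full effect; higher means more IMPase inhibition seen as more IP1 and lower FRET ratio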
#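 Carbachol-driven Gq signalling in CHO-M1 cells (2000/well) generates IP1. Compounds that block IMPase raise IP1 and so reduce the FRET signal from Eu-anti-IP1 and d2-IP1 after a 10 min room-temperature lysis.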
# Active calls of the source: *; ? = inconclusive; . = no result given; [ ] = dose if it differs, or a comment. In the library only some 10% were active in any assay of this set; here they are far more common. Unless noted, calls follow the shape of the dose curve; as a rule, active = well fitted inhibition curve with a large enough effect (not every such curve was filed as active); inconclusive = small, poorly fitted or top-dose-only effect, or another doubt; inactive = no such curve, though single readings can be large or run the other way. Unless noted, % is scaled to controls: 0 for no effect and ±100 for the full control effect.
SMILES,LMNA splice mod,PNC assembly inh,ALDH1A1 block,Luc counter,HPGD block,IMPase cell inh
O=C(CSc1nc2cc(Cl)ccc2s1)c1cc2ccccc2o1,9%,-24,28µM*,-6%,?,-1
COC(=O)c1cccc(S(=O)(=O)N2CCC(NC(=O)Nc3cccc(F)c3)CC2)c1,0%,-98*,7%,.,.,14
COCC(=O)N1CCC2(CC1)CN(c1ccc(-c3ccccc3)cc1)C2,.,.,?,1%,?,.
COCc1ccc(CN2CCCC(CO)(Cc3cccc(Cl)c3)C2)o1 (centres undefined),10%[46 µM],.,8.9µM*,-3%,.,.
O=C(N/N=C/c1cnc(N2CCOCC2)s1)c1ccccc1,.,.,-14%,-2%,.,.
O=C(c1ccccc1)c1c[nH]c(C(=O)C(Cl)(Cl)Cl)c1,6%[46 µM],.,3.5µM*,0%,.,.
CCOC(=O)c1ccc(NC(=S)NCCCN2CCCC2=O)cc1,.,.,0.032µM*,-2%,.,.
CCOC(=O)C1=C(c2ccccc2)NC(=S)NC1C (centres undefined),7%,?,2µM*,-1%,-8%,-9
CCn1c(O)c(N=NC2=NC(=O)CS2)c2ccccc21,7%[0.0737 µM],-7,11µM*,3%,-20%,14
O=C(COC(=O)c1ccc([N+](=O)[O-])s1)Nc1ncc(C(F)(F)F)cc1Cl,2%,?,18µM*,-1%,-27%,0
O=C1C(=O)N(C2CCNCC2)CCN1Cc1ccccc1,-8%[46 µM],.,.,.,.,.
CC(=O)Nc1ccc(NC(=O)CSc2nnc(-c3ccco3)n2Cc2ccco2)cc1,-9%,2,20µM*,3%,-10%,1
Cc1nonc1OC(C)CNc1ccc([N+](=O)[O-])cc1 (centres undefined),27%,?,?,-5%,28µM*,1
C[C@H]1Cc2c(-c3ccccc3)nc3c(c2CO1)CN(C(=O)Nc1cccc(C#N)c1)CC3,-4%[9.22 µM],.,-8%[13.5 µM],0%[7.66 µM],-2%,.
CCNc1nc(NC(C)C)nc(N(C#N)CC(=O)OC)n1,.,.,?,3%,.,.
Cc1ccccc1-c1nc(CNC(=O)Nc2ccccc2)c(C)o1,-4%[46 µM],.,.,.,.,.
Cc1cc(C)c2c(=O)n(-c3ccccc3)[nH]c2n1,9%,2,?,-1%,-12%,?
CC(=O)c1cc2c(cc1NC(=O)CN1CCN(c3cccc(C(F)(F)F)c3)CC1)OCO2,0%,-100*,299%,0%,56%,?
CCOc1cc(C(=S)N2CCOCC2)ccc1OS(=O)(=O)c1ccccc1[N+](=O)[O-],?,?,-1%,-1%,16µM*,.
COC(=O)/C=C1/S/C(=N/NC(=O)c2ccccc2C)NC1=O,12%,?,?,-5%,?,-2
CC(C)CCNC(=O)c1ccc2c(c1)ncn2C1CCCCC1,3%,?,-10%,2%,?,5
C=CCn1c(N)cc(=O)nc1SCC(=O)N(c1ccccc1)c1ccccc1,.,.,22µM*,4%,.,.
COc1cccc(NC(=O)Cn2cc(C(=O)c3ccco3)c3ccccc32)c1,.,.,.,.,.,-4
CCOC(=O)C1(CCOc2ccccc2)CCN(Cc2ccc3nonc3c2)CC1,.,.,28µM*,8%,.,.
NC(=O)C1CCN(c2ncnc3c2cnn3-c2cccc(Cl)c2)CC1,15%[46 µM],.,.,.,.,.
SMILES,LMNA splice mod,PNC assembly inh,ALDH1A1 block,Luc counter,HPGD block,IMPase cell inh
C=CCNC(=O)c1ccc(N(C)S(=O)(=O)c2ccc(OC)cc2)cc1,-1%,13,?,-1%,2.8µM*,8
C=CCn1c(SCC(=O)N2CCN(c3ccc(F)cc3)CC2)nnc1-c1cccs1,?,-96*,?,16%,-11%,-22
COC(=O)CCCC(=O)Nc1ccc(Br)cc1,-8%,-3,12%,-1%,-17%,.
CNC(=S)NNc1ccccc1[N+](=O)[O-],.,.,14µM*,-3%,.,.
Cc1ccccc1NC(=O)CC1SCCNC1=O (centres undefined),4%,-92*,20%,0%,-14%,16
Cc1ccc2nc(C)c(C(=O)NN=C3CCN(C)CC3)n2c1,14%[46 µM],.,7.9µM*,1%,.,.
O=C(CC1CCCC1)Nc1ccc2c(c1)CCC2,-3%,63,4%,-6%,14µM*,-3
Cc1ccc(N2C(=O)CN(Cc3cccs3)C2=S)cc1C,-8%[46 µM],.,14%,3%,.,.
COc1ccc2c(c1)N(C[C@@H](C)CN(C)C)c1ccccc1S2,?,.,13%[20.9 µM],-1%[17.1 µM],-3%,12[20.6 µM]
CC(C)N(Cc1ccccc1)C(=O)c1nc(-c2ccc(Cl)cc2)n2c1CCCCC2,-15%[46 µM],.,.,.,.,.
COc1ccc(NC(=O)CSc2nc(-c3ccc(OC)cc3)[nH]c2-c2ccc(OC)cc2)cc1,.,.,.,.,.,-9
CCNC(=O)/C(C#N)=C/c1c(N(Cc2ccccc2)Cc2ccccc2)nc2ccccn2c1=O,?,-22,16µM*,4%,-8%,18
O=C(CN1CCCC1)N1CCCc2c1c(=O)oc1ccc(OCc3ccccc3)cc21,?,35,?,-3%,?,-6
Cc1cc(C)nc(-n2nc(C)cc2NC(=O)CN2CCc3ccccc3C2)n1,?,-23,25µM*,-1%,4%,11
COc1ccc(NC(=O)C(=O)NNC(=O)c2cccs2)cc1,-11%,-93*,5%,0%,-11%,.
CC(C)NC(=O)Cn1c(SCC(=O)N2CCCc3ccccc32)nc2ccccc21,8%,-17,2%,-3%,-4%,-11
CCN(CC)C(=O)c1cc2sc3ccccc3c2s1,?,4,?,-1%,7.9µM*,1
COc1cccc(NC(=O)CSc2nnc(C)s2)c1,13%,34,9%,4%,-12%,-3
COC(=O)C1=C(C(=O)OC)[C@@H]2N(C)c3ccccc3[C@@]23C[C@@H](C(=O)OC)N(S(=O)(=O)c2ccc(C#N)cc2)C3=N1,-2%[9.22 µM],.,2%[13.5 µM],-7%[7.66 µM],1%,.
Cc1cc(C(=O)Nc2nc(C)c(C(=O)N(C)C)s2)ccc1[N+](=O)[O-],-3%,4,10%,-4%,-6%,.
O=C(Nc1cc(C(F)(F)F)ccc1N1CCOCC1)C1Cc2ccccc2CN1C(=O)c1ccco1 (centres undefined),16%,-15,22µM*,-1%,?,11
S=C(Nc1ccc(Nc2ccccc2)cc1)NC1CCCCCC1,?,.,-8%,2%,.,.
O=C(CC1(O)C(=O)N(CCc2ccccc2)c2ccccc21)c1ccco1 (centres undefined),4%,?,?,1%,-6%,6
Cc1cc(C)c2c(=O)n(CC(=O)NCCCN3CCN(c4ccccc4F)CC3)sc2n1,-9%,-10,3.5µM*,11µM*,?,12
